# PubChem BioAssay (NCI)
# About 83,000 compounds went through this panel and 20% of them were active in at least one assay; those are over-represented in the sample as a whole.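 Negative percent growth values reflect cell death: -40 means 40% of the cells present at the start died, and -100 means all died.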 Active and inactive are the calls of the source. The calls were made as follows: active = growth percent below 10; inactive = the rest.
# Columns and labels:
# Assay in all cases: NCI-60 one-dose screen, 48 h (100 = growth as untreated, 0 = no growth, -100 = all killed)
# Details in all cases: 10 µM unless noted
# [1] = system: NCI-H23 lung
# [2] = system: NCI-H226 lung
# [3] = system: NCI-H322M lung
# [4] = system: HOP-62 NSCLC
# [5] = system: NCI-H460 lung
# [6] = system: HOP-92 NSCLC
# [7] = system: NCI-H522 lung
# [8] = system: A549/ATCC NSCLC
# [9] = system: 786-0 renal
# [10] = system: COLO 205 colon
SMILES,growth [1],growth [2],growth [3],growth [4],growth [5],growth [6],growth [7],growth [8],growth [9],growth [10]
CCCCCCNC(=O)Oc1ccc(/C(=C(/C)c2ccc(OC)cc2)c2ccc(OCCN3CCCCCC3)cc2)cc1,20.4% (inactive),81% (inactive),82.1% (inactive),-9.29% (active),-67.9% (active),63.4% (inactive),82.4% (inactive),45.7% (inactive),24.3% (inactive),-60.5% (active)
CC(=O)C1=C(C)NC(NNc2ccccc2)=NC1c1ccc([N+](=O)[O-])cc1 (stereo not given),95.3% (inactive),96.7% (inactive),84.6% (inactive),113% (inactive),99.9% (inactive),99.7% (inactive),76.9% (inactive),88.1% (inactive),97.8% (inactive),106% (inactive)
CCN(CC)S(=O)(=O)c1ccc(-c2nc(C(Cl)Cl)nc3cc(-c4ccc(F)cc4)nn23)cc1,21.7% (inactive),77.3% (inactive),41.4% (inactive),10.3% (inactive),10.2% (inactive),-3.41% (active),79.3% (inactive),17.8% (inactive),76.5% (inactive),8.9% (active)
C#C[C@]1(O)CC[C@H]2[C@@H]3CC=C4c5sc(Nc6cc(Cl)ccc6OC)nc5CC[C@]4(C)[C@H]3CC[C@@]21C,33.4% (inactive),52.4% (inactive),53.2% (inactive),32.5% (inactive),17% (inactive),-0.0409% (active),52.8% (inactive),28.7% (inactive),-32.3% (active),21.8% (inactive)
CC1(C)CC[C@]23CC[C@]4(C)[C@H](CC[C@@H]5[C@@]6(C)CC[C@H](N)C(C)(C)[C@@H]6CC[C@]54C)[C@H]2[C@H]1OC3,88.8% (inactive),96.6% (inactive),93.6% (inactive),96.1% (inactive),-34.8% (active),69.3% (inactive),99% (inactive),24.3% (inactive),-60.4% (active),-40.4% (active)
CCOC(=O)C(=O)Nc1ccc2c(ccn2C(=O)c2cccc(F)c2)c1,95.8% (inactive),97.2% (inactive),93.8% (inactive),95.9% (inactive),100% (inactive),78.9% (inactive),96.1% (inactive),102% (inactive),97.6% (inactive),108% (inactive)
CC(C)(C)Nc1nc2c(OCCc3ccccc3)cccn2c1-c1cccc(Oc2ccccc2)c1,11.1% (inactive),15.2% (inactive),15.8% (inactive),11.1% (inactive),8.14% (active),-12.8% (active),-26.1% (active),16.3% (inactive),8.48% (active),-93.8% (active)
Cc1csc(/N=C(N)/N=C(\N)c2cccc(C#N)c2)n1,84.5% (inactive),86.5% (inactive),96.6% (inactive),64.6% (inactive),64.8% (inactive),27% (inactive),79.6% (inactive),71.9% (inactive),87.8% (inactive),76.1% (inactive)
NS(=O)(=O)c1cccc(Nc2nc(SCC(=O)c3ccc(Cl)cc3)nc3c2CCC3)c1,75.1% (inactive),87.7% (inactive),97.1% (inactive),76.3% (inactive),97.6% (inactive),63.3% (inactive),95.6% (inactive),91.7% (inactive),82.5% (inactive),109% (inactive)
c1ccc(-c2cn3c(-c4c[nH]c5ccccc45)csc3n2)cc1,57.8% (inactive),80.4% (inactive),85.4% (inactive),91.3% (inactive),60.8% (inactive),-1.71% (active),51% (inactive),92% (inactive),99.5% (inactive),83.5% (inactive)
COc1ccc(CC(C)=C(c2ccc(OCCN3CCCC3)cc2)c2ccc(OCCN3CCCC3)cc2)cc1,-82.4% (active),-69.2% (active),-75.7% (active),-66% (active),-62.3% (active),-82.4% (active),-86% (active),-68.2% (active),-79.3% (active),-61% (active)
N#Cc1c(-c2cccs2)cc(-c2cnccn2)nc1SCC(=O)N/N=C/c1cccs1,56.6% (inactive),68.9% (inactive),73.1% (inactive),38.8% (inactive),20.8% (inactive),30.1% (inactive),73.1% (inactive),19.4% (inactive),16.6% (inactive),53.5% (inactive)
O=C(CCCCCCNC(=O)C(O)(O)C(F)(F)F)Nc1ccc(Br)cc1,10.9% (inactive),37.2% (inactive),27.1% (inactive),-9.13% (active),12.5% (inactive),-5.9% (active),-36.6% (active),7.9% (active),25.4% (inactive),-60.8% (active)
COc1cc2cc(Oc3ccc(NC(=O)Nc4ccc(F)c(C(F)(F)F)c4)cc3)c(C)nc2cc1OCCN(C)C,102% (inactive),104% (inactive),102% (inactive),104% (inactive),101% (inactive),69.8% (inactive),96.1% (inactive),93.2% (inactive),88.8% (inactive),117% (inactive)
O=C(CCCCCCNC(=O)C(O)(O)C(F)(F)F)Nc1ncc(-c2ccccc2)s1,-1.99% (active),14.9% (inactive),3.47% (active),-6.52% (active),2.92% (active),-19.4% (active),-38.1% (active),-12.9% (active),17.1% (inactive),-73.3% (active)
CC(C)=CCC[C@](C)(O)[C@H]1CC[C@]2(C)[C@@H]1CC[C@@H]1[C@@]3(C)CC[C@H](N)C(C)(C)[C@@H]3CC[C@]12C,76.5% (inactive),93.1% (inactive),111% (inactive),97.9% (inactive),27.4% (inactive),76.3% (inactive),96.8% (inactive),67.3% (inactive),61.9% (inactive),-31.4% (active)
COc1ccc(/C=N\NC(=O)c2cnn(CC(O)c3ccccc3)c2N)cc1OCc1ccc(Cl)cc1 (stereo not given),74.7% (inactive),90.7% (inactive),85% (inactive),84.1% (inactive),44.3% (inactive),86% (inactive),92.7% (inactive),62.9% (inactive),96.2% (inactive),72.8% (inactive)
Cn1ncc2ncc(-c3ccc4ncc(C#N)c(N5CCc6cc(F)c(Cl)cc65)c4c3)cc21,46.8% (inactive),24.7% (inactive),38.9% (inactive),22.3% (inactive),38.5% (inactive),7.43% (active),20.3% (inactive),27.8% (inactive),21.8% (inactive),51.4% (inactive)
CN1CCN(Cc2ccc(NC(=O)c3cncc(C#Cc4cnc5ccc(NCCO)nn45)c3)cc2C(F)(F)F)CC1,-40.2% (active),-14% (active),-15% (active),-41.5% (active),-78% (active),-27.1% (active),-75.8% (active),1.34% (active),-17.9% (active),-82.3% (active)
O=C(CCCCCCN1CC(=O)N2[C@@H](C3CC3)c3[nH]c4ccccc4c3C[C@H]2C1=O)NO,66.4% (inactive),95% (inactive),74.6% (inactive),69.6% (inactive),74.5% (inactive),53.4% (inactive),24.4% (inactive),99% (inactive),108% (inactive),98% (inactive)
CCCCN1C(=O)/C(=c2\sc3n(c2=O)C2C(NN=3)N(CC)C(=O)N2CC)c2cc(C)ccc21 (stereo not given),95.5% (inactive),87.3% (inactive),88.1% (inactive),108% (inactive),102% (inactive),86.5% (inactive),88.3% (inactive),91.4% (inactive),94.4% (inactive),94% (inactive)
Brc1ccc(-c2cc(-c3ccc4c(c3)OCCO4)n[nH]2)s1,40.6% (inactive),75.4% (inactive),42.7% (inactive),51.3% (inactive),14.3% (inactive),64.2% (inactive),20.9% (inactive),33.3% (inactive),73.5% (inactive),28.7% (inactive)
